Results filed as inconclusive are left out. Active and inactive are the calls of the source. The calls were made as follows: active = hit-call score of the fitted dose curve at least 0.9, where 1 is the maximum; inconclusive = response in the unintended direction; inactive = score below 0.9.
Experiments:
[1] = TOX21_p53_BLA_p2_viability: Viability Assessment in the Tox21 HCT-116 p53 Agonism Beta-lactamase Assay, Phase 2 (AID 2283591);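 also: actives lower the ATP signal meaning cytotoxicity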
In short: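 HCT-116 p53-bla cells (4000/well) rested 5 h at 37C, then received compounds in DMSO (217-fold dilution) for 16 h at 37C, 5% CO2. After the CCF4 read, CellTiter-Glo was added; ATP luminescence was read after 30 min at room temperature.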

[2] = molecular target: Cellular tumor antigen p53 (Homo sapiens) (UniProt P04637); assay: TOX21_p53_BLA_p2_ratio: Tox21 HCT-116 p53 Agonism Beta-lactamase Assay, Ratio, Phase 2 (AID 2283592)
In short: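 First, HCT116 reporter cells settle for 5 h at 37C. Next, DMSO compound solutions are pinned in (217-fold dilution) and left 16 h. Finally, CCF4-AM substrate is loaded 2 h at room temperature and the 460/530 nm ratio read.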

[3] = TOX21_p53_BLA_p3_viability: Viability Assessment in the Tox21 HCT-116 p53 Agonism Beta-lactamase Assay, Phase 3 (AID 2283593);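 also: cells exposed to compound for 16 h before reading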
In short: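 HCT-116 cells (4000/well) rested 5 h at 37C, then got DMSO compounds by pin tool (217-fold dilution) for 16 h at 37C, 5% CO2. After the bla read, CellTiter-Glo was added and luminescence read at 30 min, room temperature.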

[4] = molecular target: Cellular tumor antigen p53 (Homo sapiens) (UniProt P04637); assay: TOX21_p53_BLA_p3_ratio: Tox21 HCT-116 p53 Agonism Beta-lactamase Assay, Ratio, Phase 3 (AID 2283596)
In short: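 Cells were seeded at 4000/well, rested 5 h at 37C, then dosed with DMSO compound solutions (217-fold dilution) for 16 h. CCF4-AM substrate was loaded for 2 h at room temperature, and the 460/530 nm emission ratio was fitted for gain of signal versus DMSO.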

[5] = TOX21_p53_BLA_p4_viability: Viability Assessment in the Tox21 HCT-116 p53 Agonism Beta-lactamase Assay, Phase 4 (AID 2283597);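 also: hits lower the luminescence signal meaning cytotoxicity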
In short: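 4000 HCT116 cells per well; 5 h attachment; compounds from DMSO, 217-fold dilution; 16 h at 37C. Then CCF4-AM, 2 h RT, followed by CellTiter-Glo, 30 min RT, luminescence. Decrease = cytotoxicity.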

[6] = molecular target: Cellular tumor antigen p53 (Homo sapiens) (UniProt P04637); assay: TOX21_p53_BLA_p4_ratio: Tox21 HCT-116 p53 Agonism Beta-lactamase Assay, Ratio, Phase 4 (AID 2283601)
In short: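 HCT116 cells carrying an inducible beta-lactamase reporter were plated at 4000 cells/well, rested 5 h, then exposed to compounds in DMSO (217-fold dilution) for 16 h at 37C. CCF4-AM substrate was loaded 2 h at room temperature; 460/530 nm emission ratio scored gain-of-signal versus DMSO.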

[7] = TOX21_p53_BLA_p5_viability: Viability Assessment in the Tox21 HCT-116 p53 Agonism Beta-lactamase Assay, Phase 5 (AID 2283600)
In short: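 Decreased CellTiter-Glo luminescence denotes lost viability. Exposure: 16 h at 37C, 5% CO2, with compounds from DMSO stocks diluted 217-fold in wells of 4000 cells.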

PGR (gene 5241) [8] = molecular target: PGR (gene 5241) (UniProt P06401); assay: TOX21_PR_BLA_Followup_Antagonist_ratio: Tox21 HEK293 Progesterone Receptor (PR) Antagonism Beta-lactamase Follow-Up Assay, Ratio (AID 2283934);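 also: PR-UAS-bla HEK293T cells stimulated with 1 nM R5020 agonist for 16 hr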
In short: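 Measured in PR-UAS-bla HEK293T cells co-treated with compound and 1 nM promegestone for 16 hr; beta-lactamase ratio read after 2 h FRET substrate loading, with parallel CellTiter-Glo cytotoxicity.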

[9] = TOX21_PR_BLA_Followup_Agonist_viability: Viability Assessment in the Tox21 HEK293 Progesterone Receptor (PR) Agonism Beta-lactamase Follow-Up Assay (AID 2283935);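 also: signal loss means lower viability so actives are cytotoxic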
In short: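 Viability is read as CellTiter-Glo luminescence, where loss of signal indicates cytotoxicity. The cells are PR-UAS-bla HEK293T given compounds for 16 hr at 37C and 5% CO2, in the same wells used for the bla readout.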

[10] = TOX21_PR_BLA_Followup_Antagonist_viability: Viability Assessment in the Tox21 HEK293 Progesterone Receptor (PR) Antagonism Beta-lactamase Follow-Up Assay (AID 2283936);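 also: cells exposed to compound with R5020 agonist for 16 h; hits lower the luminescence signal meaning cytotoxicity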
In short: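 PR-UAS-bla HEK293T cells in medium with 2% charcoal-stripped FBS were treated with compounds plus R5020 for 16 hr at 37C. After the beta-lactamase read, CellTiter-Glo was added to the same wells and luminescence read after 30 min at room temperature.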

PGR (gene 5241) [11] = molecular target: PGR (gene 5241) (UniProt P06401); assay: TOX21_PR_LUC_Followup_Antagonist: Tox21 HEK293 Progesterone Receptor (PR) Antagonism Luciferase Follow-Up Assay (AID 2283938);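 also: curve fitted upward as signal gain over DMSO baseline despite antagonist label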
In short: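 HEK293-PR-A-luc cells, 3,000/well, preincubated 5 h at 37C before compound addition in DMSO; 16 h compound exposure at 37C. ONE-Glo luciferase luminescence read after 30 min at room temperature, fitted relative to DMSO baseline.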

[12] = TOX21_PR_LUC_Followup_Antagonist_viability: Viability Assessment in the Tox21 HEK293 Progesterone Receptor (PR) Antagonism Luciferase Follow-Up Assay (AID 2283940)
In short: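 Loss of CellTiter-Glo ATP signal indicates cytotoxicity in HEK293-PR-A-luc cells grown in 10% charcoal-stripped FBS medium, seeded 3,000 per well and incubated 16 h with compound at 37C.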

[13] = TOX21_PR_LUC_Followup_Agonist_viability: Viability Assessment in the Tox21 HEK293 Progesterone Receptor (PR) Agonism Luciferase Follow-Up Assay (AID 2283941);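 also: loss of signal means cytotoxicity so actives lower viability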
In short: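 Seeding: HEK293-PR-A-luc, 3,000 cells/well, 5 h at 37C. Treatment: compound in DMSO, 16 h, 37C. Read: CellTiter-Glo ATP luminescence, signal loss taken as lower viability.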

[14] = molecular target: Cellular tumor antigen p53 (Homo sapiens) (UniProt P04637); assay: TOX21_p53_BLA_p5_ratio: Tox21 HCT-116 p53 Agonism Beta-lactamase Assay, Ratio, Phase 5 (AID 2283599)
In short: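 HCT-116 cells carrying a p53-inducible beta-lactamase reporter were seeded at 4000 cells/well and dosed after 5 h with compound in DMSO (217-fold dilution). After 16 h at 37C, CCF4-AM substrate was added for 2 h, and the 460/530 nm emission ratio was scored as gain-of-signal versus DMSO.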

Sequence of Cellular tumor antigen p53 (Homo sapiens) (P04637 whole entry, looked up): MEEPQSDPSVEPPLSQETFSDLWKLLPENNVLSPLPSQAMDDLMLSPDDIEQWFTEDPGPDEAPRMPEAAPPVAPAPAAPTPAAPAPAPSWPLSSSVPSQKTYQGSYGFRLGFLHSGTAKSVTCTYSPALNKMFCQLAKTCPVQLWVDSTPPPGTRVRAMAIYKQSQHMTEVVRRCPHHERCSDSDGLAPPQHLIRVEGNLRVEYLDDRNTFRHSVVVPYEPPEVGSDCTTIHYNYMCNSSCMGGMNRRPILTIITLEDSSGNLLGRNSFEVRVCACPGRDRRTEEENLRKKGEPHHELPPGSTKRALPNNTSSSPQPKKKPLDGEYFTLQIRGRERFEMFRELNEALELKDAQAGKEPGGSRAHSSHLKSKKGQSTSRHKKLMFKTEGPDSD
Sequence of PGR (gene 5241) (P06401 whole entry, looked up): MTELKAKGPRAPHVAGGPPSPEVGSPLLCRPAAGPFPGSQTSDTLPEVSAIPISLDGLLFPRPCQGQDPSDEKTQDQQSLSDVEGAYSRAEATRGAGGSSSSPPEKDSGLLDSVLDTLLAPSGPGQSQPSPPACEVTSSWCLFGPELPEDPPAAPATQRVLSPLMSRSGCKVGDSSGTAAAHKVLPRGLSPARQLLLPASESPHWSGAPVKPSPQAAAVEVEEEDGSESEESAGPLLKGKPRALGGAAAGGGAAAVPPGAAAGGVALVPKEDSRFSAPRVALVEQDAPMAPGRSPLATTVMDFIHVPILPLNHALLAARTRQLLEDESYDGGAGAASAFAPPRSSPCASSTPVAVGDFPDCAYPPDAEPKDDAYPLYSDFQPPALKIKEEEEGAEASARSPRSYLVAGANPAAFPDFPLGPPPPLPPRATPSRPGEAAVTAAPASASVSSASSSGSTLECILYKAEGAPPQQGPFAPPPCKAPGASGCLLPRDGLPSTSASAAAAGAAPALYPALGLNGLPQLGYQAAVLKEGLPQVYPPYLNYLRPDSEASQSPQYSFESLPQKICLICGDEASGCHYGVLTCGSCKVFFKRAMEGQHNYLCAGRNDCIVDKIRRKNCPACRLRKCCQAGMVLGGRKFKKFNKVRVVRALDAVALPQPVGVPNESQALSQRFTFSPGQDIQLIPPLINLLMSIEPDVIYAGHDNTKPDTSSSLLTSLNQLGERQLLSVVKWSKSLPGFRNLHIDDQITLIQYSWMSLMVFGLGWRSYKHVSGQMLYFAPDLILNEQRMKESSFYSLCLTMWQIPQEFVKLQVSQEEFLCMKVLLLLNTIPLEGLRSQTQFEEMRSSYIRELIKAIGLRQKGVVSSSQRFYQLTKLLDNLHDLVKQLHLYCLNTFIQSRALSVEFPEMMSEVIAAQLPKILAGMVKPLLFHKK

O
outcome [1]: inactive | outcome [2]: inactive | outcome [3]: inactive | outcome [4]: inactive | outcome [5]: inactive | outcome [6]: inactive

CN(C1CCCCC1)S(=O)(=O)c1ccccc1N
outcome [1]: inactive | outcome [2]: inactive | outcome [3]: inactive | outcome [4]: inactive | outcome [5]: inactive | outcome [7]: inactive | outcome [6]: inactive | AC50 (PGR (gene 5241) [8]): 25.7 µM (active) | outcome [9]: inactive | outcome [10]: inactive | AC50 (PGR (gene 5241) [11]): 24.2 µM (active) | outcome [12]: inactive | outcome [13]: inactive

OCCSc1ccccc1
outcome [1]: inactive | outcome [2]: inactive | outcome [3]: inactive | outcome [4]: inactive | outcome [5]: inactive | outcome [6]: inactive

CC(CNC1CCCCC1)OC(=O)c1ccccc1 (centres undefined)
outcome [1]: inactive | outcome [2]: inactive | outcome [3]: inactive | outcome [4]: inactive | outcome [14]: inactive

CC(C)(C)CC(=O)OCC(=O)[C@@]12OC(C)(C)O[C@@H]1C[C@H]1[C@@H]3CCC4=CC(=O)C=C[C@]4(C)[C@@]3(F)[C@@H](O)C[C@@]12C
outcome [1]: inactive | outcome [2]: inactive | outcome [3]: inactive | outcome [4]: inactive | outcome [14]: inactive | outcome [7]: inactive | outcome [6]: inactive

O=C(CCBr)N1CCN(C(=O)CCBr)CC1
outcome [1]: inactive | outcome [2]: inactive | outcome [3]: inactive | outcome [4]: inactive | outcome [14]: inactive | outcome [7]: inactive | outcome [6]: inactive

C=C1c2cccc(O)c2C(O)=C2C(=O)[C@]3(O)C(O)=C(C(N)=O)C(=O)[C@@H](N(C)C)[C@@H]3[C@@H](O)[C@H]12
outcome [1]: inactive | outcome [2]: inactive | outcome [3]: inactive | outcome [4]: inactive | outcome [14]: inactive | outcome [7]: inactive | outcome [6]: inactive

CCOc1nc2cccc(C(=O)O)c2n1Cc1ccc(-c2ccccc2-c2nn[nH]n2)cc1
AC50 [1]: 21.9 µM (active) | AC50 [2]: 28.7 µM (active) | AC50 [3]: 35.8 µM (active) | AC50 [4]: 43.3 µM (active) | AC50 [14]: 44.3 µM (active) | AC50 [7]: 38.2 µM (active) | outcome [6]: inactive

C/C=C1\NC(=O)[C@H]2CSSCC/C=C/[C@H](CC(=O)N[C@H](C(C)C)C(=O)N2)OC(=O)C(C(C)C)NC1=O (some centres undefined)
AC50 [1]: 1.46 µM (active) | AC50 [2]: 0.00463 µM (active) | AC50 [3]: 1.87 µM (active) | AC50 [4]: 4.57 µM (active) | AC50 [14]: 11.4 µM (active) | AC50 [7]: 2.56 µM (active)

From PubChem BioAssay (EPA / NIEHS)
